# Results reported in article PMC7862700, “An all-to-all approach to the identification of sequence-specific readers for epigenetic DNA modifications on cytosine”.
# Experiments:
# Test in all cases: DAPPL (digital affinity profiling via proximity ligation, sequencing); 10 mM Tris-HCl pH 7.5, 50 mM NaCl, 1 mM DTT, 4% glycerol, room temperature, 30 min; GST-TFs on glutathione beads, 16-mer random dsDNA library, 0.1% formaldehyde crosslink after washing; high values mean tight binding
# FEV = molecular target: T1, FEV (Homo sapiens, UniProt Q99581 1-238); conditions: protein: recombinant; tags: N-terminal GST; dsDNA, one strand shown
# T1 sequence: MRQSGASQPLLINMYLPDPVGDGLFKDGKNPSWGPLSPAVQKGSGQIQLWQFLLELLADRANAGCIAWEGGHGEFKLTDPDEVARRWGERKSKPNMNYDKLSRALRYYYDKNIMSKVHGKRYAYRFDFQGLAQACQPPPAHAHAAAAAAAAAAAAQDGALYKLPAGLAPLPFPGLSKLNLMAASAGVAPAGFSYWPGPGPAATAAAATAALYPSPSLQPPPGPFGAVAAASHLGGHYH
# Method in brief: (§1)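 Sequencing on an Illumina NextSeq500 followed washing, crosslinking with 0.1% formaldehyde, proximity ligation (BsaI/T4 ligase, 1 h, 37 °C) and PCR amplification of pools that had been incubated for 30 min at room temperature with 200 nmole of a random double-stranded 16-mer DNA library in Tris/NaCl/DTT/glycerol buffer. Each pool held DNA-barcoded human transcription factors, expressed in yeast as GST fusions and captured on glutathione beads, plus a tag-only sample. Binding signal is a hexamer's read frequency for a factor divided by its frequency in the tag-only sample.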
# ETV5 = ETV5 (Homo sapiens, UniProt P41161 1-510); conditions: protein: recombinant; tags: N-terminal GST; dsDNA, one strand shown
# Method in brief: as §1
# HSF1 = HSF1 (Homo sapiens, UniProt Q00613 1-529); conditions: protein: recombinant; tags: N-terminal GST; chain copies: 3; dsDNA, one strand shown
# Method in brief: as §1
# SPIC = molecular target: T2, SPIC (Homo sapiens, UniProt Q8N5J4 1-248); conditions: protein: recombinant; tags: N-terminal GST; dsDNA, one strand shown
# T2 sequence: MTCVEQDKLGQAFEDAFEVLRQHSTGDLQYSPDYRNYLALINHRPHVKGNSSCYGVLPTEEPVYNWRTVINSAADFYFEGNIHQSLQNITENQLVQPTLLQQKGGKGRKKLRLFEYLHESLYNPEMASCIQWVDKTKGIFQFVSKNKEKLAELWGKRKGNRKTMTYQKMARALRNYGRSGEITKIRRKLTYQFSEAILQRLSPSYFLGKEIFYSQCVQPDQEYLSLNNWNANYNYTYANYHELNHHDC
# Method in brief: as §1
# ELF4 = ELF4 (Homo sapiens, UniProt Q99607 1-663); conditions: protein: recombinant; tags: N-terminal GST; dsDNA, one strand shown
# Method in brief: as §1
# ELK4 = molecular target: T3, ELK4 (Homo sapiens, UniProt P28324-2 1-405); conditions: protein: recombinant; tags: N-terminal GST; dsDNA, one strand shown
# T3 sequence: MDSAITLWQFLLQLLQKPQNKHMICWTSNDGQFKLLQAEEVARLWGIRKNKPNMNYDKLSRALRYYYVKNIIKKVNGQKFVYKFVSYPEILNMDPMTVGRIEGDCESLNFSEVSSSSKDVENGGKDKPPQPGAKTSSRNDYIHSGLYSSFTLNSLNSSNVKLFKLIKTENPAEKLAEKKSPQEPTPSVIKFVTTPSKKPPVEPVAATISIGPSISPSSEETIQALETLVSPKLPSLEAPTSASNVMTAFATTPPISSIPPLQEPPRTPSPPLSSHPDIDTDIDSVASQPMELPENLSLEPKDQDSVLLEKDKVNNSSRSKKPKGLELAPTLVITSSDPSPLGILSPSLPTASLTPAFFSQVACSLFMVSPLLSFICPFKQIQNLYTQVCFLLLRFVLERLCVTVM
# Method in brief: as §1
# ETV2 = molecular target: T4, ETV2 (Homo sapiens, UniProt O00321 1-342); conditions: protein: recombinant; tags: N-terminal GST; dsDNA, one strand shown
# T4 sequence: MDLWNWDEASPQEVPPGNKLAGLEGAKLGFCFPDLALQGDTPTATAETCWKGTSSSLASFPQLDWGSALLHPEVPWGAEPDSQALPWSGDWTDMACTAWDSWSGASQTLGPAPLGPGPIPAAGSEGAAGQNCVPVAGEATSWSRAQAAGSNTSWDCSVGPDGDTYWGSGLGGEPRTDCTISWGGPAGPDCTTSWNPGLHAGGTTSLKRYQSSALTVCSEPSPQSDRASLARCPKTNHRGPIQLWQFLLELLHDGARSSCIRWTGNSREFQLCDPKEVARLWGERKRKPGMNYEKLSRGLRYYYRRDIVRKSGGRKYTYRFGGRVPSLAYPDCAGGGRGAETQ
# Method in brief: as §1
# ELF3 = molecular target: T5, ELF3 (Homo sapiens, UniProt P78545 1-371); conditions: protein: recombinant; tags: N-terminal GST; dsDNA, one strand shown
# T5 sequence: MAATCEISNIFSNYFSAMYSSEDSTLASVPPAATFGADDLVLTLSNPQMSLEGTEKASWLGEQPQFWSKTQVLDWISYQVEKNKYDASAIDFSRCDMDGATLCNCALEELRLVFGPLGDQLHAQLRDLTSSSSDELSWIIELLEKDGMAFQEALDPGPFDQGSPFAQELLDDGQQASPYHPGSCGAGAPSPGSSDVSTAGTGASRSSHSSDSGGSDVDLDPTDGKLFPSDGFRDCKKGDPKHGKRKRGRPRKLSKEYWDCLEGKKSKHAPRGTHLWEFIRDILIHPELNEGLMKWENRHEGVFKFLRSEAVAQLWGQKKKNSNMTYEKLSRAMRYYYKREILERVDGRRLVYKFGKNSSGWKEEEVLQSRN
# Method in brief: as §1
# CRX = CRX (Homo sapiens, UniProt O43186 1-299); conditions: protein: recombinant; tags: N-terminal GST; dsDNA, one strand shown
# Method in brief: as §1
# ETV1 = ETV1 (Homo sapiens, UniProt P50549 1-477); conditions: protein: recombinant; tags: N-terminal GST; dsDNA, one strand shown
# Method in brief: as §1
# Sequence of ETV1 (P50549 whole entry): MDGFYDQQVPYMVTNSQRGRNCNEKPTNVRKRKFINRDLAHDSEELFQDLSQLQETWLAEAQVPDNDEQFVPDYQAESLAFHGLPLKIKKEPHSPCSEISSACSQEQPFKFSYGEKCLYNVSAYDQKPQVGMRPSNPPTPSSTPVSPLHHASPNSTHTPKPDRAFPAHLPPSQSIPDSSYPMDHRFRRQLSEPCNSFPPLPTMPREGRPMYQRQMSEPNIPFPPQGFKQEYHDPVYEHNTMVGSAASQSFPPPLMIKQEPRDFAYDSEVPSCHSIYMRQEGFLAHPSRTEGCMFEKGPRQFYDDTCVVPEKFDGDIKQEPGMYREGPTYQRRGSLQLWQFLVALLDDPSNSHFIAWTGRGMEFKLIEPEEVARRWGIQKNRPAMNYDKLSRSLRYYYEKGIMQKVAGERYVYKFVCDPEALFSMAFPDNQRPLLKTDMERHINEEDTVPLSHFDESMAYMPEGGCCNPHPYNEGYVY
# Sequence of HSF1 (Q00613 whole entry): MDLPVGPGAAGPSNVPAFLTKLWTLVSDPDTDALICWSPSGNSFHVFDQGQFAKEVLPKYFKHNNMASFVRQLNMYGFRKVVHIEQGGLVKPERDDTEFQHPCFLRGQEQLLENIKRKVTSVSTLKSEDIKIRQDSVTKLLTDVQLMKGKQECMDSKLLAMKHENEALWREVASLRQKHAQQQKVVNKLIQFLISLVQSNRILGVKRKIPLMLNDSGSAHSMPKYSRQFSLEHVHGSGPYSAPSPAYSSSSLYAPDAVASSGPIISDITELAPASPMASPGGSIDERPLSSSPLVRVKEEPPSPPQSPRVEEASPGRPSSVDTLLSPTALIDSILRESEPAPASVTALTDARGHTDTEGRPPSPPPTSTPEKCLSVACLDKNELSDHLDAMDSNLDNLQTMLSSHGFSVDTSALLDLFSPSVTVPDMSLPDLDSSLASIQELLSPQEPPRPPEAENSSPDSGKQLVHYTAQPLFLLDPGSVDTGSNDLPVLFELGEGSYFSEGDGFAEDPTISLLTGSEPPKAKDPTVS
# Sequence of ETV5 (P41161 whole entry): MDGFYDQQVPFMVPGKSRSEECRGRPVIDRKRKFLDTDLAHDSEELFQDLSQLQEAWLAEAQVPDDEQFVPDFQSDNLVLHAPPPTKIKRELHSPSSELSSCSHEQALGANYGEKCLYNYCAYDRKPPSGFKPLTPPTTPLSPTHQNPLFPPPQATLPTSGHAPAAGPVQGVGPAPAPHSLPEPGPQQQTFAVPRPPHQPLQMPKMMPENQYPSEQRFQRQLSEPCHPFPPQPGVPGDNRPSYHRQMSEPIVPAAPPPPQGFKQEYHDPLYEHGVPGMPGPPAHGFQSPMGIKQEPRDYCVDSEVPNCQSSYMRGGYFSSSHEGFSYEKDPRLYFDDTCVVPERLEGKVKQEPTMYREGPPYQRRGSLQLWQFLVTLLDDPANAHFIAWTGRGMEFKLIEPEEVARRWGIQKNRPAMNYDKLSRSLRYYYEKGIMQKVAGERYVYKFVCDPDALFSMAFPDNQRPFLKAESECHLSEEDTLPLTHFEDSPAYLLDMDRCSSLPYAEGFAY
# Sequence of ELF4 (Q99607 whole entry): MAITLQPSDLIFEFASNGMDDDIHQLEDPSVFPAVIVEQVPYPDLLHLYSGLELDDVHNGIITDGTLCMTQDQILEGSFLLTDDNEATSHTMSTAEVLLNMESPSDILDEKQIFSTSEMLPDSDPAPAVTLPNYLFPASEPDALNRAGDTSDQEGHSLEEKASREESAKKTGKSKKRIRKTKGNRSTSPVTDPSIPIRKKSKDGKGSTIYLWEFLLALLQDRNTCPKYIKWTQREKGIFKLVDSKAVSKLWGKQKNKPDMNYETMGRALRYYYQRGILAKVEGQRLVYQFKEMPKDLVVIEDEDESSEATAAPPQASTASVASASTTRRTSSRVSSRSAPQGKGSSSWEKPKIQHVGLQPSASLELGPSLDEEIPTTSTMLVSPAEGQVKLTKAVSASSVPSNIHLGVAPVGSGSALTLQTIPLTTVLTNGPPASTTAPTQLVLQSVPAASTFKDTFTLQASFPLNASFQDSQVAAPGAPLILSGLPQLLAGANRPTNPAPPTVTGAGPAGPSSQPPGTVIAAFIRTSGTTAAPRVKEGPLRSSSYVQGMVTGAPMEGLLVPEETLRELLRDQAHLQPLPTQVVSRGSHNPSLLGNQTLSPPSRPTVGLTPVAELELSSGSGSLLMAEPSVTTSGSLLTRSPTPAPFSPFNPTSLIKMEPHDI
# Sequence of CRX (O43186 whole entry): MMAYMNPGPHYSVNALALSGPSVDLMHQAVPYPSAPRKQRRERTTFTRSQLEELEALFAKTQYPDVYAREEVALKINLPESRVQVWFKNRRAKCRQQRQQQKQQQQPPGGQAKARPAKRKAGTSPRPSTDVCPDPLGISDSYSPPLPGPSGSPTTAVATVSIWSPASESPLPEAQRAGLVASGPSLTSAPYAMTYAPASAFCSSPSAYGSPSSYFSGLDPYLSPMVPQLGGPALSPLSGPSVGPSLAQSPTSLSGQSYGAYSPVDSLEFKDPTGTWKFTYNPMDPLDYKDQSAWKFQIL
sequence,measurement,setting,value
CCGGAT,binding signal,FEV,"7.2 fold enrichment (6-mer frequency, TF over GST control)"
same,binding signal,ETV5,"3.55 fold enrichment (6-mer frequency, TF over GST control)"
same,binding signal,HSF1,"1.63 fold enrichment (6-mer frequency, TF over GST control)"
same,binding signal,SPIC,"2.66 fold enrichment (6-mer frequency, TF over GST control)"
same,binding signal,ELF4,"2.75 fold enrichment (6-mer frequency, TF over GST control)"
same,binding signal,ELK4,"2.74 fold enrichment (6-mer frequency, TF over GST control)"
same,binding signal,ETV2,"2.89 fold enrichment (6-mer frequency, TF over GST control)"
same,binding signal,ELF3,"3.19 fold enrichment (6-mer frequency, TF over GST control)"
same,binding signal,CRX,"2.03 fold enrichment (6-mer frequency, TF over GST control)"
same,binding signal,ETV1,"3.5 fold enrichment (6-mer frequency, TF over GST control)"
CCCGCA,binding signal,FEV,"1.26 fold enrichment (6-mer frequency, TF over GST control)"
same,binding signal,ETV5,"1.27 fold enrichment (6-mer frequency, TF over GST control)"
same,binding signal,HSF1,"1.22 fold enrichment (6-mer frequency, TF over GST control)"
same,binding signal,SPIC,"1.27 fold enrichment (6-mer frequency, TF over GST control)"
same,binding signal,ELF4,"1.34 fold enrichment (6-mer frequency, TF over GST control)"
same,binding signal,ELK4,"1.35 fold enrichment (6-mer frequency, TF over GST control)"
same,binding signal,ETV2,"1.28 fold enrichment (6-mer frequency, TF over GST control)"
same,binding signal,ELF3,"1.36 fold enrichment (6-mer frequency, TF over GST control)"
same,binding signal,CRX,"1.1 fold enrichment (6-mer frequency, TF over GST control)"
same,binding signal,ETV1,"1.23 fold enrichment (6-mer frequency, TF over GST control)"
ACTAAC,binding signal,FEV,"1.25 fold enrichment (6-mer frequency, TF over GST control)"
same,binding signal,ETV5,"1.26 fold enrichment (6-mer frequency, TF over GST control)"
same,binding signal,HSF1,"1.08 fold enrichment (6-mer frequency, TF over GST control)"
same,binding signal,SPIC,"1.27 fold enrichment (6-mer frequency, TF over GST control)"
same,binding signal,ELF4,"1.33 fold enrichment (6-mer frequency, TF over GST control)"
same,binding signal,ELK4,"1.19 fold enrichment (6-mer frequency, TF over GST control)"
same,binding signal,ETV2,"1.19 fold enrichment (6-mer frequency, TF over GST control)"
same,binding signal,ELF3,"1.25 fold enrichment (6-mer frequency, TF over GST control)"
same,binding signal,CRX,"1.18 fold enrichment (6-mer frequency, TF over GST control)"
same,binding signal,ETV1,"1.25 fold enrichment (6-mer frequency, TF over GST control)"
CTCGTT,binding signal,FEV,"1.22 fold enrichment (6-mer frequency, TF over GST control)"
same,binding signal,ETV5,"1.29 fold enrichment (6-mer frequency, TF over GST control)"
same,binding signal,HSF1,"1.24 fold enrichment (6-mer frequency, TF over GST control)"
same,binding signal,SPIC,"1.37 fold enrichment (6-mer frequency, TF over GST control)"
same,binding signal,ELF4,"1.28 fold enrichment (6-mer frequency, TF over GST control)"
same,binding signal,ELK4,"1.4 fold enrichment (6-mer frequency, TF over GST control)"
same,binding signal,ETV2,"1.36 fold enrichment (6-mer frequency, TF over GST control)"
same,binding signal,ELF3,"1.46 fold enrichment (6-mer frequency, TF over GST control)"
same,binding signal,CRX,"1.1 fold enrichment (6-mer frequency, TF over GST control)"
same,binding signal,ETV1,"1.22 fold enrichment (6-mer frequency, TF over GST control)"
AAGCAT,binding signal,FEV,"1.07 fold enrichment (6-mer frequency, TF over GST control)"
same,binding signal,ETV5,"1.06 fold enrichment (6-mer frequency, TF over GST control)"
same,binding signal,HSF1,"1.15 fold enrichment (6-mer frequency, TF over GST control)"
same,binding signal,SPIC,"1.06 fold enrichment (6-mer frequency, TF over GST control)"
same,binding signal,ELF4,"1.13 fold enrichment (6-mer frequency, TF over GST control)"
same,binding signal,ELK4,"1.19 fold enrichment (6-mer frequency, TF over GST control)"
same,binding signal,ETV2,"1.06 fold enrichment (6-mer frequency, TF over GST control)"
same,binding signal,ELF3,"1.17 fold enrichment (6-mer frequency, TF over GST control)"
same,binding signal,CRX,"1.14 fold enrichment (6-mer frequency, TF over GST control)"
same,binding signal,ETV1,"1.04 fold enrichment (6-mer frequency, TF over GST control)"
TTCGCT,binding signal,FEV,"1.2 fold enrichment (6-mer frequency, TF over GST control)"
same,binding signal,ETV5,"1.24 fold enrichment (6-mer frequency, TF over GST control)"
same,binding signal,HSF1,"1.29 fold enrichment (6-mer frequency, TF over GST control)"
same,binding signal,SPIC,"1.08 fold enrichment (6-mer frequency, TF over GST control)"
same,binding signal,ELF4,"1.36 fold enrichment (6-mer frequency, TF over GST control)"
same,binding signal,ELK4,"1.29 fold enrichment (6-mer frequency, TF over GST control)"
same,binding signal,ETV2,"1.49 fold enrichment (6-mer frequency, TF over GST control)"
same,binding signal,ELF3,"1.26 fold enrichment (6-mer frequency, TF over GST control)"
same,binding signal,CRX,"1.13 fold enrichment (6-mer frequency, TF over GST control)"
same,binding signal,ETV1,"1.27 fold enrichment (6-mer frequency, TF over GST control)"
ACGTTC,binding signal,FEV,"1.3 fold enrichment (6-mer frequency, TF over GST control)"
same,binding signal,ETV5,"1.27 fold enrichment (6-mer frequency, TF over GST control)"
same,binding signal,HSF1,"1.94 fold enrichment (6-mer frequency, TF over GST control)"
same,binding signal,SPIC,"1.21 fold enrichment (6-mer frequency, TF over GST control)"
same,binding signal,ELF4,"1.42 fold enrichment (6-mer frequency, TF over GST control)"
same,binding signal,ELK4,"1.29 fold enrichment (6-mer frequency, TF over GST control)"
same,binding signal,ETV2,"1.25 fold enrichment (6-mer frequency, TF over GST control)"
same,binding signal,ELF3,"1.25 fold enrichment (6-mer frequency, TF over GST control)"
same,binding signal,CRX,"1.28 fold enrichment (6-mer frequency, TF over GST control)"
same,binding signal,ETV1,"1.28 fold enrichment (6-mer frequency, TF over GST control)"
